From publication PMC6792352, “Limited Chemical Structural Diversity Found to Modulate Thyroid Hormone Receptor in the Tox21 Chemical Library” (Environmental Health Perspectives, 2019)
Counter-ions that a name gives are not always drawn.

System: thyroid hormone receptor (endogenous TRα and TRβ)
Set-up: species or system GH3-TRE-Luc (rat pituitary); GH3-TRE-Luc luciferase reporter, antagonist mode against 1 nM T3, loss of signal, qHTS
Conditions: read-out: Average AC50 (uM) GH3-TRE-Antag, antagonist mode, 1 nM T3, no GH3 cytotoxicity hit

Structure (SMILES)	AC50 [µM]
COC(=O)C(C)N(C(=O)Cc1ccccc1)c1c(C)cccc1C (centres unmarked) [Benalaxyl]	> 90
COc1ccc(Nc2ccccc2)c(C)c1 [4-Methoxy-2-methyl-N-phenylaniline]	52.5
CCCCCCCCCCCC(=O)OCC(O)CO (centres unmarked) [1-Monolaurin]	47.2
C=CC(C)(CCC=C(C)C)OC(=O)/C=C/c1ccccc1 (centres unmarked) [Linalyl cinnamate]	73.9
O=C(/C=C/C=C/c1ccc2c(c1)OCO2)N1CCCCC1 [Piperine]	73.5
CCCC[C@H](CC)COC(=O)/C=C/c1ccc(OC)cc1 [Octinoxate]	> 50
CCCOc1ccc2nc(NC(=O)OC)sc2c1 [Tioxidazole]	2.52
CCN(CCCCOC(=O)c1ccc(OC)c(OC)c1)C(C)Cc1ccc(OC)cc1 (centres unmarked) [Mebeverine hydrochloride]	13.7
Cc1cc(C(F)(C(F)(F)F)C(F)(F)F)ccc1NC(=O)c1cccc(I)c1C(=O)NC(C)(C)CS(C)(=O)=O [Flubendiamide]	33.5
CCCN(CC)CC1COC2(CCC(C(C)(C)C)CC2)O1 (centres unmarked) [Spiroxamine]	66.6
CCC(C)COC(=O)CC(C)C (centres unmarked) [2-Methylbutyl isovalerate]	71.8
CC(=O)c1c(C)cc(C(C)(C)C)cc1C [4'-tert-Butyl-2',6'-dimethylacetophenone]	48.7
CC(C)c1ccc2oc3nc(N)c(C(=O)O)cc3c(=O)c2c1 [Amlenanox]	32.7
CN(CCOc1ccc(CC2SC(=O)NC2=O)cc1)c1ccccn1 (centres unmarked) [Rosiglitazone maleate]	75.1
